# In PubChem BioAssay (EPA / NIEHS):
# Results filed as inconclusive are left out. Where a structure was tested more than once in an assay, its records may differ in their call. Active and inactive are the calls of the source. How the source made its calls: active means hit-call score of the fitted dose curve at least 0.9, where 1 is the maximum; inconclusive means response in the unintended direction; inactive means score below 0.9.
# Test system: zebrafish Estrogen Receptor (ESR2B), gene 317733
# Experiment: ATG_zfER2b_XSP1: Attagene TRANS-FACTORIAL Multi-Species (XSP1) HepG2 Assay for zebrafish Estrogen Receptor (ESR2B) (AID 2283773)
# Method: ATG_XSP1_multi-species_TRANS is a cell-based, multiplexed assay created by modifying the existing Attagene TRANS-FACTORIAL system to include a panel of nuclear receptors from some or all the following species: human (Homo sapiens), mouse (Mus musculus), frog (Xenopus laevis), zebrafish (Danio rerio), chicken (Gallus gallus), and turtle (Chrysemys picta). The ECOTOX-FACTORIAL format uses HepG2, a human liver cell line, with measurements taken at 24 hours after chemical dosing in a 24-well plate. Xsp1 included 3 nM 6-alpha-fluorotestosterone to partially stimulate the androgen receptor.ATG_zfER2b_XSP1 is one of 29 assay components measured or calculated from the ATG_XSP1_multi-species_TRANS assay. It is designed to make measurements of mRNA induction, a form of inducible reporter, as detected with fluorescence intensity signals by Reverse transcription polymerase chain reaction (RT-PCR) and Capillary electrophoresis technology.The assay endpoint ATG_zfER2b_XSP1 was analyzed in the positive analysis fitting direction relative to DMSO as the negative control and baseline of activity. Using a type of inducible reporter, measures of mRNA for gain-of-signal activity can be used to understand the reporter gene at the transcription factor-level as they relate to the gene ER. Furthermore, this assay endpoint can be referred to as a primary readout, because this assay has produced multiple assay endpoints where this one serves a reporter gene function. To generalize the intended target to other relatable targets, this assay endpoint is annotated to the nuclear receptor intended target family, where the subfamily is steroidal.
# Human liver HepG2 cells are transiently transfected with multiple reporter transcription units (MRTUs) in 6-well plates using FuGene 6 reagent (Roche; 3 ml FuGene/1 mg DNA). The MRTU constructs are regulated by a cis-regulating element (promoter). […] A major difference between the CIS and TRANS system is that in CIS activities of endogenous TFs are measured, whereas the TRANS assay evaluates changes in activities of exogenous, chimeric NR-Gal4 proteins. […] At the end of 24 hour incubation, total RNA was isolated using TriZol reagent (Invitrogen). The isolated RNA is then reverse-transcribed using oligo(dT) primer and Mo-MLV reverse transcriptase (Invitrogen) with DNAse I (Ambion) treatment for 30 min. The one-tenth of the produced cDNA was amplified by PCR using Taq DNA polymerase (Invitrogen) and two reporter sequence-specific primers. The PCR products were fluorescently labeled by primer extension with 6-arboxyfluorescein (6-FAM) 5'-labeled reporter sequence-specific primer (2 min at 95 C, 20 s at 68 C and 10 min at 72 C) and these products were digested with 5U of HpaI (New England Biolabs) for 2h at 37 C. The fragments were purified using Qiaquick PCR columns (Qiagen), analyzed on an ABI 3130xL genetic analyzer (Applied Biosystems) with peak positions identified by using a set of X-rhodamine (ROX)-labeled MapMarker1000 molecular weight standards (BioVentures). The raw capillary electrophoresis data was processed using Attagraph software (Attagene).
Compound,outcome,AC50
C#C[C@]1(O)CC[C@H]2[C@@H]3CCC4=CC(=O)CC[C@@H]4[C@H]3CC[C@@]21CC,inactive,0.451 µM (active)
Oc1ccc(C(c2ccc(O)cc2)C(Cl)(Cl)Cl)cc1,,0.131 µM (active)
CC(C)(c1ccc(O)cc1)c1ccc(O)cc1,,0.811 µM (active)
CC(C)CCCCCCc1ccc(O)cc1,,0.571 µM (active)
CCCCC(CC)COC(=O)c1ccccc1C(=O)O (stereo unspecified),,62.5 µM (active)
CC(=O)S[C@@H]1CC2=CC(=O)CC[C@]2(C)[C@H]2CC[C@@]3(C)[C@@H](CC[C@@]34CCC(=O)O4)[C@H]12,,82.2 µM (active)
O=C(c1ccc(O)cc1O)c1ccc(O)cc1O,,0.94 µM (active)
CC1(C)C(C=C(Cl)Cl)C1C(=O)OCc1cccc(Oc2ccccc2)c1 (stereo unspecified),,19.8 µM (active)
C=CCOC(Cn1ccnc1)c1ccc(Cl)cc1Cl (stereo unspecified),,20.5 µM (active)
CCCCC(CC)CN1C(=O)C2C3C=CC(C3)C2C1=O (stereo unspecified),,27.4 µM (active)
